In all, about 5,500 compounds went through this assay and about 2,000 (36%) were called active. About 18% were inconclusive and are not listed. No stated cut-off is given here; in the data, active means normalized growth mostly below about 0.91 (no sharp cut-off); inconclusive means no clear call, values can overlap the other calls; inactive means mostly above about 0.92. The list shows a part of the results.
Assay: chemical genetic growth profiling, strain panel (AID 1159580);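 further: tested at 20 µM; growth read once vehicle control cultures reached saturation at 30 °C; 1 = growth at the plate median or of vehicle wells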
Conditions: growth OD

Measured: normalized growth

COc1c2occc2cc2ccc(=O)oc12
inactive: S. cerevisiae deletion strains, locus YJR075W, strain HOC1, stronger effect = lower value 0.976 | S. cerevisiae deletion strains, locus YKL009W, strain mrt4, stronger effect = lower value 0.909 | S. cerevisiae deletion strains, locus YKL068W, stronger effect = lower value 0.996 | S. cerevisiae deletion strains, locus YKL085W, strain MDH1 (second series), stronger effect = lower value 1 | S. cerevisiae deletion strains, locus YKL085W, strain MDH1, stronger effect = lower value 1 | S. cerevisiae deletion strains, locus YKL160W, strain elf1, stronger effect = lower value 0.948 | S. cerevisiae deletion strains, locus YKL190W, strain CNB1, stronger effect = lower value 0.979 | S. cerevisiae deletion strains, locus YKR026C, strain gcn3, stronger effect = lower value 0.983 | S. cerevisiae deletion strains, locus YKR091W, strain srl3, stronger effect = lower value 0.982 | S. cerevisiae deletion strains, locus YLL026W, stronger effect = lower value 0.973 | S. cerevisiae deletion strains, locus YLL041C, strain sdh2, stronger effect = lower value 0.981 | S. cerevisiae deletion strains, locus YLR027C, strain aat2, stronger effect = lower value 0.952 | S. cerevisiae deletion strains, locus YLR039C, strain RIC1, stronger effect = lower value 0.851 | S. cerevisiae deletion strains, locus YLR058C, strain SHM2, stronger effect = lower value 0.988 | S. cerevisiae deletion strains, locus YLR102C, strain apc9, stronger effect = lower value 0.986 | S. cerevisiae deletion strains, locus YLR113W, strain HOG1, stronger effect = lower value 1.08 | S. cerevisiae deletion strains, locus YLR258W, strain gsy2, stronger effect = lower value 0.945 | S. cerevisiae deletion strains, locus YLR262C, strain YPT6 (second series), stronger effect = lower value 0.955 | S. cerevisiae deletion strains, locus YLR262C, strain YPT6, stronger effect = lower value 0.91 | S. cerevisiae deletion strains, locus YLR268W, strain sec22, stronger effect = lower value 0.93 | S. cerevisiae deletion strains, locus YLR330W, strain CHS5, stronger effect = lower value 0.991 | S. cerevisiae deletion strains, locus YLR342W, strain FKS1 (second series), stronger effect = lower value 0.971 | S. cerevisiae deletion strains, locus YLR342W, strain FKS1, stronger effect = lower value 0.965 | S. cerevisiae deletion strains, locus YLR357W, strain rsc2, stronger effect = lower value 1.01 | S. cerevisiae deletion strains, locus YLR370C, strain arc18, stronger effect = lower value 0.914 | S. cerevisiae deletion strains, locus YLR371W, strain rom2, stronger effect = lower value 0.969 | S. cerevisiae deletion strains, locus YLR384C, strain iki3, stronger effect = lower value 0.963 | S. cerevisiae deletion strains, locus YLR418C, strain cdc73, stronger effect = lower value 0.95 | S. cerevisiae deletion strains, locus YML016C, strain PPZ1, stronger effect = lower value 0.987 | S. cerevisiae deletion strains, locus YML124C, strain tub3, stronger effect = lower value 0.996 | S. cerevisiae deletion strains, locus YMR058W, strain fet3, stronger effect = lower value 0.927 | S. cerevisiae deletion strains, locus YMR078C, strain ctf18, stronger effect = lower value 0.974 | S. cerevisiae deletion strains, locus YMR125W, strain sto1, stronger effect = lower value 1.01 | S. cerevisiae deletion strains, locus YMR129W, stronger effect = lower value 0.99 | S. cerevisiae deletion strains, locus YMR205C, strain PFK2, stronger effect = lower value 0.941 | S. cerevisiae deletion strains, locus YMR223W, strain ubp8, stronger effect = lower value 0.924 | S. cerevisiae deletion strains, locus YMR231W, strain pep5, stronger effect = lower value 0.989 | S. cerevisiae deletion strains, locus YMR263W, strain SAP30, stronger effect = lower value 0.942 | S. cerevisiae deletion strains, locus YMR307W, strain GAS1, stronger effect = lower value 0.949 | S. cerevisiae deletion strains, locus YNL067W, strain RPL9B, stronger effect = lower value 0.939 | S. cerevisiae deletion strains, locus YNL071W, strain lat1, stronger effect = lower value 0.947 | S. cerevisiae deletion strains, locus YNL128W, strain TEP1, stronger effect = lower value 0.962 | S. cerevisiae deletion strains, locus YNL153C, strain GIM3, stronger effect = lower value 0.983 | S. cerevisiae deletion strains, locus YNL183C, strain NPR1, stronger effect = lower value 0.971 | S. cerevisiae deletion strains, locus YNL233W, strain BNI4, stronger effect = lower value 0.944 | S. cerevisiae deletion strains, locus YNL248C, strain rpa49, stronger effect = lower value 0.901 | S. cerevisiae deletion strains, locus YNL250W, strain rad50, stronger effect = lower value 0.968 | S. cerevisiae deletion strains, locus YNL271C, strain bni1, stronger effect = lower value 0.983 | S. cerevisiae deletion strains, locus YNL298W, strain CLA4, stronger effect = lower value 0.933 | S. cerevisiae deletion strains, locus YNL322C, strain KRE1, stronger effect = lower value 1 | S. cerevisiae deletion strains, locus YNR049C, strain mso1, stronger effect = lower value 0.962 | S. cerevisiae deletion strains, locus YNR052C, strain pop2, stronger effect = lower value 0.978 | S. cerevisiae deletion strains, locus YOL006C, strain TOP1, stronger effect = lower value 0.79 | S. cerevisiae deletion strains, locus YOL012C, strain htz1 0.845 | S. cerevisiae deletion strains, locus YOL147C, strain pex11, stronger effect = lower value 0.982 | S. cerevisiae deletion strains, locus YOR001W, strain rrp6, stronger effect = lower value 0.958 | S. cerevisiae deletion strains, locus YOR061W, strain CKA2, stronger effect = lower value 0.99 | S. cerevisiae deletion strains, locus YOR069W, strain VPS5, stronger effect = lower value 0.991 | S. cerevisiae deletion strains, locus YOR070C, strain gyp1, stronger effect = lower value 0.956 | S. cerevisiae deletion strains, locus YOR080W, strain dia2, stronger effect = lower value 0.95 | S. cerevisiae deletion strains, locus YOR083W, strain WHI5, stronger effect = lower value 0.914 | S. cerevisiae deletion strains, locus YOR136W, strain idh2, stronger effect = lower value 0.974 | S. cerevisiae deletion strains, locus YOR144C, strain elg1, stronger effect = lower value 0.97 | S. cerevisiae deletion strains, locus YOR231W, strain MKK1, stronger effect = lower value 1.01 | S. cerevisiae deletion strains, locus YOR265W, strain rbl2, stronger effect = lower value 0.963 | S. cerevisiae deletion strains, locus YOR270C, strain vph1, stronger effect = lower value 0.83 | S. cerevisiae deletion strains, locus YOR316C, strain cot1, stronger effect = lower value 1 | S. cerevisiae deletion strains, locus YPL051W, strain arl3, stronger effect = lower value 0.939 | S. cerevisiae deletion strains, locus YPL055C, strain LGE1, stronger effect = lower value 0.938 | S. cerevisiae deletion strains, locus YPL078C, strain atp4, stronger effect = lower value 0.964 | S. cerevisiae deletion strains, locus YPL106C, strain sse1, stronger effect = lower value 0.899 | S. cerevisiae deletion strains, locus YPL240C, strain hsp82, stronger effect = lower value 0.965 | S. cerevisiae deletion strains, locus YPL241C, strain CIN2, stronger effect = lower value 0.959 | S. cerevisiae deletion strains, locus YPL256C, strain CLN2, stronger effect = lower value 1.1 | S. cerevisiae deletion strains, locus YPR119W, strain clb2, stronger effect = lower value 0.998 | S. cerevisiae deletion strains, locus YPR141C, strain kar3, stronger effect = lower value 1.02 | S. cerevisiae deletion strains, locus YPR163C, strain tif3, stronger effect = lower value 0.983 | S. cerevisiae deletion strains, locus YPR167C, strain met16, stronger effect = lower value 1.01 | S. cerevisiae deletion strains, strain wtn01, stronger effect = lower value 0.966 | S. cerevisiae strains, strain wild type, stronger effect = lower value 1
active: S. cerevisiae deletion strains, locus YKR001C, strain vps1, stronger effect = lower value 0.863 | S. cerevisiae deletion strains, locus YLL001W, strain dnm1, stronger effect = lower value 0.874 | S. cerevisiae deletion strains, locus YLR221C, strain rsa3, stronger effect = lower value 0.891 | S. cerevisiae deletion strains, locus YLR320W, strain mms22, stronger effect = lower value 0.833 | S. cerevisiae deletion strains, locus YML032C, strain rad52, stronger effect = lower value 0.876 | S. cerevisiae deletion strains, locus YML120C, strain ndi1, stronger effect = lower value 0.866 | S. cerevisiae deletion strains, locus YNL209W, strain ssb2, stronger effect = lower value 0.923 | S. cerevisiae deletion strains, locus YNL307C, strain MCK1, stronger effect = lower value 0.88 | S. cerevisiae deletion strains, locus YNL322C, strain KRE1 (second series), stronger effect = lower value 0.763 | S. cerevisiae deletion strains, locus YOR106W, strain vam3, stronger effect = lower value 0.701 | S. cerevisiae deletion strains, locus YOR184W, strain ser1, stronger effect = lower value 0.859 | S. cerevisiae deletion strains, locus YOR290C, strain snf2, stronger effect = lower value 0.856

Reference: PubChem BioAssay AID1159580 (chemical genetic matrix, 2015)
